The record followed here is PubChem BioAssay AID489025 (Southern Research Specialized Biocontainment Screening …, 2010).

Among all 2,300 compounds or so, about 790 (34%) were called active. Some of the results follow. Potency and affinity values are given separately. Unmarked numbers belong to inactive results. No rule for the calls is given here.

The test is described as follows: THP-1 cell cytotoxicity, dose response, cytotoxicity control for non-replicating M. tuberculosis project (AID 489025). The settings on record: THP-1 cell viability; series mostly up to 40 µM; viability: at the top concentration.
On to `COc1ccc(OC(=O)C(C)N2C(=O)c3ccccc3C2=O)cc1` (stereo unspecified), for which the viability (in general, a read-out of living cells in per cent, often relative to untreated cells) was 123%.
The figure for `CN(C)Cc1ccccc1Sc1ccccc1Br` is 93%.
The figure for `COC(=O)COc1ccc2c(-c3ccc(OC)cc3)cc(=O)oc2c1` is 106%.
Next, `CCOCC(=O)Nc1nc2ccc(C)cc2s1`: 103%.
Consider `O=C(Nc1nccs1)c1ccccn1`, for which the “viability” value is 103%.
Regarding `O=C(Nc1c(F)cc(F)cc1Br)c1cc(-c2ccccc2)on1`, the “viability” value was 110%.
Turning to `O=C(NNc1nc2cc3c(cc2s1)OCCO3)c1ccccc1`, the “viability” value was 94.1%.
Next, `Cc1nc2ccc(OC(=O)c3ccccc3)cc2s1`: 126%; `CCOc1ccc2nc(/N=C/c3nc(-c4ccccc4)oc3O)sc2c1`: 113%.
Next, `Cc1ccc(C)c(-c2csc(NC(=O)c3cnccn3)n2)c1`: 98.3%; `O=C(CCN1CCC(c2ccccc2)C1)c1ccccc1` (stereo unspecified): 82.5%; `O=C(CNC(=O)c1ccccc1F)OCc1csc(-c2ccccc2)n1`: 117%.
The figure for `O=C(NCc1ccc2c(c1)OCO2)c1ccc(Cl)s1` is 98.2%; for `C=CCc1ccc2oc(C(=O)OCC)cc(=O)c2c1O` it is 125%.
As to `CCc1ccc(C(C)NC(=O)C2CCCO2)cc1` (stereo unspecified), the “viability” value was 106%.
Next, `CC1=CC(=O)NP(=O)(Oc2ccc3ccccc3c2)N1` (stereo unspecified): 107%; `O=C(NNc1nc2ccccc2s1)c1ccc(F)cc1`: 78%.
Next, `Cc1nc2ccc(NC(=O)COc3cccc(F)c3)cc2s1`: 101%; `COc1cc(/C=C2/C(=O)NN(c3cccc(C)c3)C2=O)ccc1OC(=O)c1ccco1`: 101%; `COc1cc(NC(=O)C/C(C)=N/NC(=O)c2cccs2)c(OC)cc1Cl`: 77.3%.
On to `Cc1cccc2nc(CSc3nc4cc([N+](=O)[O-])ccc4s3)cn12`, for which the “viability” value was 117%.
Next, `O=C(O)c1ccc(NCc2ccc(Br)cc2)cc1`: 115%.
For the compound `O=C(CN1CCOCC1)N/N=C/c1ccc(-c2ccc(Br)cc2)o1`, the “viability” value was 113%.
Next, `CCCOC(=O)c1cc(-c2ccc(C=O)o2)ccc1Cl`: 100%.
Turning to `COC(=O)c1cc(-c2ccc(OC)cc2)on1`, the “viability” value is 105%.
Turning to `CCOC(=O)CNC(=O)N1c2ccccc2Sc2ccccc21`, the “viability” value is 94.3%.
As for `CCOC(=O)c1c(-c2ccccc2)csc1NC(=O)CCN1CCOCC1`, the “viability” value is 78.9%.
Next, `CCOC(=O)c1sc(NC(=O)CCN2CCOCC2)c(C(=O)OCC)c1C`: 96.3%; `CCOC(=O)Nc1cccc(OCC(=O)Nc2ccc(OC)cc2OC)c1`: 111%; `COc1cc(/C=N/Nc2ccc(Cl)c(C(=O)O)c2)ccc1OC(=O)c1ccco1`: 102%.
As to `CC(C)CSc1nnc2c3ccccc3n(C)c2n1`, the “viability” value is 97%.
Take `Cc1ccc(/C(O)=C/c2nc3ccccc3oc2=O)cc1`: the “viability” value is 81.1%.
For `COc1ccc(C(=O)COC(=O)c2ccc(Cl)nc2)c(OC)c1`, the “viability” value is 113%.
As for `O=C1CC(N2CCN(c3ccc(F)cc3)CC2)C(=O)N1Cc1ccccc1` (stereo unspecified), the “viability” value was 113%.
The figure for `O=C(NNc1c(F)c(F)cc(F)c1F)c1cc2ccccc2oc1=O` is 83.4%.
On to `Nc1ccc2cc(Br)ccc2c1`, for which the “viability” value was 105%.
With `O=C(OCC(=O)N1CCCc2ccccc21)c1ccc(S(=O)(=O)C(F)F)cc1`, the “viability” value was 113%.
Next, `O=C(C1CCN(C2CC(=O)N(Cc3ccccc3)C2=O)CC1)N1CCCCCC1` (stereo unspecified): 103%.
The figure for `Cc1cccc(OC(=O)c2ccc3nccnc3c2)c1` is 101%; for `CCOC(=O)C1(CC2CCCCO2)CCN(Cc2nccn2-c2ccc(OC)cc2)CC1` (stereo unspecified) it is 93.6%; for `O=C(COc1ccc2ccccc2c1Br)N1CCCC1` it is 107%.
The figure for `C=CC(=O)Oc1ccc(N2Cc3ccccc3C2=O)cc1` is 105%; for `CCOC(=O)Cn1nc(/C=C/c2ccccc2)ccc1=O` it is 115%.
In the case of `O=C1NC(Cc2c[nH]c3ccccc23)C(=O)N1CCOc1ccccc1` (stereo unspecified), the “viability” value was 92.5%.
For `CC(C)c1nnc(NC(=O)c2sc3ccccc3c2Cl)s1`, the “viability” value is 107%.
Next, `CC(C)c1nnc(NC(=O)c2cc3cc(Br)ccc3oc2=O)s1`: 90.6%; `O=C(N/N=C/C=C/c1ccccc1)c1cccs1`: 120%.
Next, `N/C(=N\OC(=O)c1cccs1)c1ccccc1`: 90.9%; `CCOC(=O)c1c(C)[nH]c(C)c1C(=O)COC(=O)c1ccc([N+](=O)[O-])s1`: 83.1%.
In the case of `O=C(OCC(=O)c1c[nH]c2ccccc12)c1ccc([N+](=O)[O-])s1`, the “viability” value was 92.8%.
The figure for `COC(=O)C1=C(N)OC2=C(C(=O)CC(C)(C)C2)C1c1cccnc1` (stereo unspecified) is 101%.
As for `CC1(C)CC(=O)C2=C(C1)OC(N)=C([N+](=O)[O-])C2c1ccc(C#N)s1` (stereo unspecified), the “viability” value was 108%.
`COc1ccccc1NC(=O)CCN1CCN(c2ccc(Cl)cc2)CC1`: the “viability” value was 114%.
With `O=[N+]([O-])c1ccc(CSc2nnc(-c3cccnc3)o2)cc1`, the “viability” value is 94.9%.
Regarding `CC1(c2nnc(-c3ccc(F)cc3)o2)CC(c2cccc(Cl)c2)=NO1` (stereo unspecified), the “viability” value is 102%.
As to `COC(=O)CCn1c(C)cc(C(=O)COc2ccccc2C(N)=O)c1C`, the “viability” value was 70.3%.
The figure for `CCCNC(=O)c1ccc(COc2ccc(C)cc2)o1` is 110%; for `CCOC(=O)C(C)Oc1ccc(OCc2ccccc2)cc1` (stereo unspecified) it is 77.2%; for `Cc1ccc(/C=C2\SC(N3CCCC3)=NC2=O)cc1` it is 91.7%.
For the compound `CCNC(=O)NC(=O)C(C)OC(=O)CCCSc1nc2ccccc2s1` (stereo unspecified), the “viability” value is 99.5%.
As for `O=[N+]([O-])c1ccc(Nc2ccccc2)c2nonc12`, the “viability” value is 95.5%.
The figure for `O=[N+]([O-])c1ccc(Nc2ccccc2O)c2nonc12` is 79.9%.
As for `CC1(c2nnc(-c3ccccc3)o2)CC(c2ccc(Cl)cc2)=NO1` (stereo unspecified), the “viability” value was 112%.
Consider `Cn1cccc1/C=N/NC(=O)c1ccncc1`, for which the “viability” value was 109%.
Next, `C/C(=N/NC(=O)c1ccncc1)C1=C(O)CC(C)(C)CC1=O`: 120%.
Turning to `O=[N+]([O-])c1cncc([N+](=O)[O-])c1Nc1ccccc1Cl`, the “viability” value was 70.5%.
For `Cc1cccc(NC(=O)c2ccc(OC3CSC3)cc2)c1`, the “viability” value is 87.2%.
The figure for `O=C(N/N=C/c1ccc(OC(=O)c2cccs2)cc1)c1ccccn1` is 88.1%; for `COc1ccc(Cc2nnc(SCc3ccc([N+](=O)[O-])cc3)o2)cc1` it is 86.3%.
As for `CC(OC(=O)c1ccc([N+](=O)[O-])s1)C(=O)NC1CCCCC1C` (stereo unspecified), the “viability” value is 90.2%.
Turning to `O=C(OCC(=O)N1CCC(c2ccccc2)=N1)c1ccc([N+](=O)[O-])s1`, the “viability” value is 85.2%.
On to `O=C(Nc1ccc2c(c1)CCC2)c1ccc(Br)o1`, for which the “viability” value was 74.3%.
With `COc1cccc(NC(=O)c2ccc(Cn3cc([N+](=O)[O-])cn3)o2)c1`, the “viability” value is 111%.
For `CC(=O)c1ccc(NC(=O)CCc2ccc(C)o2)cc1`, the “viability” value is 92.8%.
In the case of `CC(C)(C)C(=O)/C=C/Nc1ccccc1O`, the “viability” value was 102%.
In the case of `O=C(CC1CC2CCC1C2)NCc1cccs1` (stereo unspecified), the “viability” value is 100%.
With `O=C(OCC(=O)N1CCc2ccccc2C1)c1cccc([N+](=O)[O-])c1`, the “viability” value was 121%.
In the case of `O=C(CCS(=O)(=O)c1ccc(Cl)cc1)Oc1ccc2c(c1)OCO2`, the “viability” value is 110%.
With `CCc1cc(C=NC2CCCCC2)c(O)s1`, the “viability” value is 82.6%.
For `Cc1ccc(CSc2nnc(-c3cccnc3)o2)cc1`, the “viability” value was 105%.
The figure for `Cc1ccccc1C1=N/C(=C/c2cccnc2)C(=O)O1` is 102%; for `CCCc1nnc(NC(=O)c2cc3ccccc3oc2=O)s1` it is 108%; for `COc1cc(OC)c2c(OC)cccc2n1` it is 107%.
Next, `CC(NC(=O)c1cc2ccccc2oc1=O)c1ccccc1` (stereo unspecified): 110%; `Cc1ccc(C(C)NC(=O)c2cc3ccccc3oc2=O)cc1C` (stereo unspecified): 102%.
Consider `CCCc1cc(C(=O)Nc2cccc(C(C)=O)c2)no1`, for which the “viability” value is 120%.
Take `Cc1cc(OCC(=O)Nc2ccncc2)ccc1Br`: the “viability” value was 119%.
The figure for `CSC1=N/C(=C\c2ccc3c(c2)OCO3)C(=O)S1` is 116%; for `COc1ccc2c(c1)sc(=N)n2C` it is 74.8%; for `Cc1ccc(NC(=O)C2COc3ccccc3O2)nc1` (stereo unspecified) it is 94.7%.
Next, `COc1ccc(C(=O)Nc2nnc(C3=COCCO3)o2)cc1`: 105%; `O=C(Nc1nnc(C2=COCCO2)o1)c1ccc(F)cc1`: 81.9%.
For the compound `CCCn1c(CNc2ccccc2O)nc2ccccc21`, the “viability” value is 75.4%.
As for `O=c1oc2ccccc2c(Nc2ccccc2O)c1[N+](=O)[O-]`, the “viability” value is 93.7%.
The figure for `Clc1ccc(OC2CCN(Cc3nc(CC4CC4)no3)CC2)cc1` is 90%.
For `CCCCOc1ccc(-c2nnn(C(C)C(=O)OCC)n2)cc1` (stereo unspecified), the “viability” value is 105%.
The figure for `CCOC(=O)c1sc(NC(=O)CCN2CC(C)OC(C)C2)c(C(=O)OCC)c1C` (stereo unspecified) is 82.6%; for `CCc1nonc1NC(=O)COc1ccc(Cl)c(C)c1` it is 126%; for `O=C1c2ccccc2C(=O)N1CCOc1ccc(F)cc1` it is 95.2%.
The figure for `Cc1cc(C)cc(OC(=O)CCN2C(=O)c3ccccc3C2=O)c1` is 100%; for `O=C(c1ccc([N+](=O)[O-])o1)N1CCN(c2nc3ccc(F)cc3s2)CC1` it is 106%.
With `COc1cccc2cc(C(=O)c3ccc([N+](=O)[O-])cc3)oc12`, the “viability” value is 85.8%.
The figure for `C=CC[n+]1ccn(-c2nc3ccccc3nc2[N-]S(=O)(=O)c2cccs2)c1` is 110%; for `CCCCCCNC(=O)c1ccc(Br)o1` it is 104%; for `CC(=O)CCC1CC(c2ccc(Cl)cc2)=NO1` (stereo unspecified) it is 103%.
Next, `Cc1c(Cl)cccc1NC(=O)C(=O)NNC(=O)c1ccccc1F`: 79.9%.
The figure for `CCOC(=O)c1c(NC(=O)COC(=O)c2ccccn2)sc2c1CCC2` is 97.1%.
On to `O=C(Nc1nnc(-c2cc(Cl)ccc2Cl)o1)C1=COCCO1`, for which the “viability” value is 75.8%.
The figure for `O=C(CCN1C(=O)S/C(=C\c2ccc(F)cc2)C1=O)Nc1ccc(C(=O)O)c(O)c1` is 107%; for `O=C(NNC(=O)c1ncc(Cl)c(Cl)c1Cl)c1ccc(F)cc1` it is 92.2%.
Regarding `CC1CCN(CCOCCSc2ccc(Cl)cc2)CC1`, the “viability” value is 74%.
For `COc1ccc2cc(C(=O)NCc3ccccc3)c(=O)oc2c1`, the “viability” value was 103%.
For the compound `O=C(CCC1CCCC1)NCc1ccccn1`, the “viability” value was 107%.
Next, `COc1ccc(NC(=O)COc2ccc3c(c2)CCC3)cc1`: 111%; `O=C1OC(/C=C/c2ccccc2)=NC/1=C\c1cccnc1`: 119%; `Cc1ccc(C2=N/C(=C\c3cccnc3)C(=O)O2)cc1`: 117%.
As to `Cc1cccnc1NC(=O)c1c(O)c2ccccc2n(C)c1=O`, the “viability” value is 85.8%.
On to `CCn1c(=O)c(C(=O)Nc2ncccc2C)c(O)c2ccccc21`, for which the “viability” value was 71.2%.
Next, `C=CCn1c(=O)c(C(=O)Nc2cccnc2)c(O)c2ccccc21`: 103%; `Cn1c(=O)c(Oc2ccc(Cl)cc2)c(O)c2ccccc21`: 118%.
Next, `COc1cc(C2C3=C(CC(C)(C)CC3=O)OC(N)=C2[N+](=O)[O-])ccc1O` (stereo unspecified): 97.8%.
